Data reported in PubChem BioAssay AID977607 (Broad Institute, 2014).
Among all 1,500 compounds or so, about 460 (31%) were called active. Roughly 1% stayed inconclusive and do not appear here.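 The calls were made as follows: active = curve reaches 40% activation over neutral controls at an AC40 no higher than the top valid tested concentration; inconclusive = no clear call, values can overlap the other calls; inactive = signal moving opposite to the expected increase, and the rest.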 The list is a sample of the results. Potency and affinity values are given separately.

assay: activators of glucose-dependent insulin secretion, dose response, cell-based, INS-1E, Gaussia luciferase, luminescence, cherry-pick, set 2 (AID 977607); details: INS-1E GLuc insulin secretion reporter, 2-3 h, stronger effect = higher value; at 35 µM, 100% = signal doubled over neutral wells unless noted;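 also: 0% = median of the plate neutral control wells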

Max activation, inactive:
Cc1ccc(C)c(S(=O)(=O)Nc2ccc(C(=O)N3CCC3)cc2)c1 27.7%
Cc1c(-c2cccc(Cl)c2)nc2ccccc2c1C(=O)NC1CC1 35.1% [at 1.2 µM, 100% = signal doubled over neutral wells]
Cc1cc(C)cc(Cn2c3ccc(NC(=S)NCc4ccccc4F)cc3c(=O)n2C)c1 -51.1%
COC(=O)c1cccc(-n2c(=O)n(Cc3ccccc3)c(=O)c3[nH]cnc32)c1C 38.9% [at 11 µM, 100% = signal doubled over neutral wells]
O=c1c2[nH]cnc2n(-c2ccc(F)cc2)c(=O)n1Cc1ccccc1 25.9% [at 0.42 µM, 100% = signal doubled over neutral wells]
CN(Cc1ccccc1)c1ncnc2[nH]ncc12 19.1% [at 3.8 µM, 100% = signal doubled over neutral wells]
Nn1c(C2CCCCC2)nc2ccccc2c1=O -24.8% [at 0.42 µM, 100% = signal doubled over neutral wells]
CC(O)c1nc2ccccc2n1C1CCCCC1 (centres undefined) -13.8% [at 3.8 µM, 100% = signal doubled over neutral wells]
O=C(O)COc1ccc2c3c(c(=O)oc2c1)CCC3 -18%
CCOC(=O)Cc1cc(=O)n2[nH]c(-c3ccc(C)cc3)cc2n1 26.5% [at 0.015 µM, 100% = signal doubled over neutral wells]
O=C(CCS(=O)(=O)c1ccc(Cl)cc1)Nc1ccc(N2CCOCC2)cc1 26.5% [at 0.0016 µM, 100% = signal doubled over neutral wells]
CCOc1ccc(CCNC(=O)CCC(=O)c2cccs2)cc1OCC -10.4% [at 0.0016 µM, 100% = signal doubled over neutral wells]
C=CCNC(=O)c1cc(-c2ccc3c(c2)OCO3)on1 -23.5%
CCOc1cccc2cc(C(=O)Nc3cc(C)on3)c(=O)oc12 -15.3% [at 0.42 µM, 100% = signal doubled over neutral wells]
O=C(NCCc1ccccc1)c1cc(-c2ccc3c(c2)OCO3)on1 -16.8% [at 0.015 µM, 100% = signal doubled over neutral wells]
CC(=O)Cc1nsc(NC(=O)c2ccc(-c3cccc(Cl)c3)o2)n1 -41.3%
CCc1cc2c(COC(=O)c3cccc(S(C)(=O)=O)c3)cc(=O)oc2cc1O -21.8%
COCCNc1nc(NCCCN2CCCC2=O)c2sccc2n1 -21.2% [at 0.005 µM, 100% = signal doubled over neutral wells]
CN(C)c1ncnc2sc(-c3ccccc3)cc12 75.3%
CCOC(=O)c1cnc2c(cnn2C)c1Oc1ccc(OC)cc1 -8.37% [at 0.135 µM, 100% = signal doubled over neutral wells]
C=C(C)n1c(=O)n(Cc2ccccc2C)c2ccccc21 -20.9% [at 0.0016 µM, 100% = signal doubled over neutral wells]
COc1ccc(CC(=O)OCC(=O)N2CCc3ccccc32)cc1OC -17.9% [at 0.135 µM, 100% = signal doubled over neutral wells]
COc1ccc(CN(C)C(=O)CCN=C2NS(=O)(=O)c3ccccc32)c(OC)c1 -22.4% [at 0.015 µM, 100% = signal doubled over neutral wells]
O=C1Nc2ccccc2N(C(=O)c2ccc3ccccc3c2)C1c1nc2ccccc2[nH]1 (centres undefined) -24.4% [at 11 µM, 100% = signal doubled over neutral wells]
CC1=C(C(=O)N2CCOCC2)CC(CC(=O)NCCCN(C)C)C(=O)N1CCCN1CCCC1=O (centres undefined) -20.9%
Cc1cc(Br)ccc1NC(=O)CN(C)C(=O)C1CSC2(C)CCC(=O)N12 (centres undefined) -12.1% [at 0.015 µM, 100% = signal doubled over neutral wells]
O=S(=O)(c1ccc(Cl)nc1)N1CCc2ccccc21 -28.1%
COc1ccc(S(=O)(=O)N2CCc3ccccc32)cc1C(=O)Nc1cccnc1 -10.3% [at 3.8 µM, 100% = signal doubled over neutral wells]
COc1cc(C(=O)O)ccc1OCc1ccccc1 -15.4% [at 0.42 µM, 100% = signal doubled over neutral wells]
CCc1ccc(N(C2C=CS(=O)(=O)C2)S(=O)(=O)c2ccccc2)cc1 (centres undefined) -8.85% [at 0.015 µM, 100% = signal doubled over neutral wells]
CCCc1nnc2c(N(C)S(=O)(=O)c3ccc(C)cc3)nc3ccccc3n12 -17% [at 0.005 µM, 100% = signal doubled over neutral wells]
COc1ccc(Nc2c3c(nc4ccccc24)CCC3)cc1 -16.4% [at 0.046 µM, 100% = signal doubled over neutral wells]
c1csc(CNc2nc(Oc3ccncc3)c3sccc3n2)c1 -17.1% [at 0.0016 µM, 100% = signal doubled over neutral wells]
CN1CCCCC(NC(=O)c2ccccc2)C1=O (centres undefined) -13.5% [at 0.42 µM, 100% = signal doubled over neutral wells]
COc1ccc(S(=O)(=O)Nc2ccc3c(c2)OCO3)cc1OC -21.1%
Cc1cccc(C)c1-n1nnnc1C1(C)CCC(=O)N1Cc1cccs1 (centres undefined) 25.2%
CCOc1cc(CNc2cccc3[nH]c(C)nc23)ccc1OC -11.6% [at 0.0016 µM, 100% = signal doubled over neutral wells]
CCN(CC)C(=O)Cn1cc(C(=O)C(=O)N2CCN(Cc3ccccc3)CC2)c2ccccc21 -19.3%
CC(=O)N1CCN(c2nnc(-c3ccc(C)cc3)c3ccccc23)CC1 -19.3% [at 3.8 µM, 100% = signal doubled over neutral wells]
Cc1ncc(N=Nc2ccc(F)cc2)c(-c2ccc(Cl)cc2)n1 105%
CC(=O)Nc1nc(NCc2ccccc2Cl)n(-c2ccccc2)n1 -19.9% [at 0.135 µM, 100% = signal doubled over neutral wells]
COc1ccc(CCNC(=O)CCn2c(=O)c3cccn3c3cccnc32)cc1OC 27.2% [at 11 µM, 100% = signal doubled over neutral wells]
CCCn1c(O)c(N=NC(=O)c2cccnc2)c2cc(Br)ccc21 -23%
Cc1cc(=O)n(Cc2ccccc2)c2ccccc12 22.3%
Cc1ccc(S(=O)(=O)Nc2nc(C)cc(NN)n2)cc1 -19.8% [at 0.015 µM, 100% = signal doubled over neutral wells]
COc1ccc(N/C=C/C(=O)c2ccc(Cl)cc2)cc1 -21.2% [at 0.42 µM, 100% = signal doubled over neutral wells]
Cc1c(C)c2c(OCC(=O)O)cc3c(c2oc1=O)CCC(C)(C)O3 -24.4% [at 0.135 µM, 100% = signal doubled over neutral wells]
COc1cc2c(cc1OC)C(Cc1ccc(O)cc1)N(C)CC2 (centres undefined) -15.9% [at 0.0016 µM, 100% = signal doubled over neutral wells]
COc1cc2c(cc1OC)C(Cc1ccc(O)cc1)NCC2 (centres undefined) 24.7% [at 0.0016 µM, 100% = signal doubled over neutral wells]
O=C(NCCC1CCCCN1S(=O)(=O)c1ccc(F)cc1)C(=O)NCc1cccnc1 (centres undefined) -23.5% [at 1.2 µM, 100% = signal doubled over neutral wells]
COc1ccc2oc(-c3ccncc3)cc(=O)c2c1 16.4%
COc1ccc(C(=O)Cc2cc3cccc(OC)c3oc2=O)cc1 -21.5% [at 0.0016 µM, 100% = signal doubled over neutral wells]
O=C(NCc1ccccn1)c1ccccc1OCc1ccc(Cl)cc1Cl -25.4%
COc1ccc2oc(=O)c(C(=O)NCc3ccccn3)cc2c1 -9.33% [at 1.2 µM, 100% = signal doubled over neutral wells]
COc1ccc(Cc2nnc(-c3ccccc3)o2)cc1 24.7% [at 0.42 µM, 100% = signal doubled over neutral wells]
COc1cc(CN(C)c2ccc(S(=O)(=O)N3CCCC3)cn2)ccc1OC(F)F -33.3% [at 11 µM, 100% = signal doubled over neutral wells]
CCN1CCN(CC(=O)Nc2ccc(C(C)=O)cc2)CC1 -17% [at 1.2 µM, 100% = signal doubled over neutral wells]
O=C(NC(=S)Nc1cccc2[nH]ncc12)c1ccccc1 -16.1% [at 1.2 µM, 100% = signal doubled over neutral wells]
COc1ccc(C(=O)/C=C2/c3ccccc3CC(C)(C)N2C)cc1OC -35.3% [at 1.2 µM, 100% = signal doubled over neutral wells]
